Results as given in PubChem BioAssay AID1159580 (chemical genetic matrix, 2015).
Among all 5,500 compounds or so, about 2,000 (36%) were called active. Not shown: some 18% with an inconclusive outcome. Rule as the data show it: active = normalized growth mostly below about 0.91 (no sharp cut-off); inconclusive = no clear call, values can overlap the other calls; inactive = mostly above about 0.92. The list shows a part of the results.

Assay: chemical genetic growth profiling, strain panel (AID 1159580);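 also: tested at 20 µM; growth read once vehicle control cultures reached saturation at 30 °C; 1 = growth at the plate median or of vehicle wells; lower values mean less growth of the strain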
Conditions: growth OD

Measured: normalized growth

COc1cc2cc3c4cc(OC)c(OC)cc4cc[n+]3c(C)c2cc1OC
inactive: S. cerevisiae deletion strains, locus YJR043C, strain POL32, hits give low values 0.98 | S. cerevisiae deletion strains, locus YJR066W, strain TOR1, hits give low values 0.964 | S. cerevisiae deletion strains, locus YKL009W, strain mrt4, hits give low values 0.997 | S. cerevisiae deletion strains, locus YKL068W, hits give low values 1.01 | S. cerevisiae deletion strains, locus YKL085W, strain MDH1 (second series), hits give low values 1.03 | S. cerevisiae deletion strains, locus YKL085W, strain MDH1, hits give low values 1.03 | S. cerevisiae deletion strains, locus YKL160W, strain elf1, hits give low values 0.988 | S. cerevisiae deletion strains, locus YKL190W, strain CNB1, hits give low values 1.01 | S. cerevisiae deletion strains, locus YKR001C, strain vps1, hits give low values 1.05 | S. cerevisiae deletion strains, locus YKR026C, strain gcn3, hits give low values 1.02 | S. cerevisiae deletion strains, locus YKR091W, strain srl3, hits give low values 1 | S. cerevisiae deletion strains, locus YLL001W, strain dnm1, hits give low values 1.01 | S. cerevisiae deletion strains, locus YLL026W, hits give low values 1.02 | S. cerevisiae deletion strains, locus YLL041C, strain sdh2, hits give low values 1.02 | S. cerevisiae deletion strains, locus YLR027C, strain aat2, hits give low values 1.03 | S. cerevisiae deletion strains, locus YLR039C, strain RIC1, hits give low values 1.11 | S. cerevisiae deletion strains, locus YLR058C, strain SHM2, hits give low values 0.998 | S. cerevisiae deletion strains, locus YLR102C, strain apc9, hits give low values 1.01 | S. cerevisiae deletion strains, locus YLR113W, strain HOG1, hits give low values 0.992 | S. cerevisiae deletion strains, locus YLR221C, strain rsa3, hits give low values 1.02 | S. cerevisiae deletion strains, locus YLR258W, strain gsy2, hits give low values 0.982 | S. cerevisiae deletion strains, locus YLR262C, strain YPT6 (second series), hits give low values 1.03 | S. cerevisiae deletion strains, locus YLR262C, strain YPT6, hits give low values 1.14 | S. cerevisiae deletion strains, locus YLR268W, strain sec22, hits give low values 1.02 | S. cerevisiae deletion strains, locus YLR320W, strain mms22, hits give low values 1 | S. cerevisiae deletion strains, locus YLR330W, strain CHS5, hits give low values 1.01 | S. cerevisiae deletion strains, locus YLR342W, strain FKS1 (second series), hits give low values 0.98 | S. cerevisiae deletion strains, locus YLR342W, strain FKS1, hits give low values 1.02 | S. cerevisiae deletion strains, locus YLR357W, strain rsc2, hits give low values 1.01 | S. cerevisiae deletion strains, locus YLR370C, strain arc18, hits give low values 1.02 | S. cerevisiae deletion strains, locus YLR371W, strain rom2, hits give low values 1.02 | S. cerevisiae deletion strains, locus YLR384C, strain iki3, hits give low values 1.01 | S. cerevisiae deletion strains, locus YLR418C, strain cdc73, hits give low values 0.966 | S. cerevisiae deletion strains, locus YML016C, strain PPZ1, hits give low values 1.02 | S. cerevisiae deletion strains, locus YML032C, strain rad52, hits give low values 0.925 | S. cerevisiae deletion strains, locus YML120C, strain ndi1, hits give low values 1 | S. cerevisiae deletion strains, locus YML124C, strain tub3, hits give low values 1.01 | S. cerevisiae deletion strains, locus YMR058W, strain fet3, hits give low values 1.02 | S. cerevisiae deletion strains, locus YMR078C, strain ctf18, hits give low values 1.02 | S. cerevisiae deletion strains, locus YMR125W, strain sto1, hits give low values 0.999 | S. cerevisiae deletion strains, locus YMR129W, hits give low values 1.01 | S. cerevisiae deletion strains, locus YMR205C, strain PFK2, hits give low values 0.979 | S. cerevisiae deletion strains, locus YMR223W, strain ubp8, hits give low values 0.982 | S. cerevisiae deletion strains, locus YMR231W, strain pep5, hits give low values 0.949 | S. cerevisiae deletion strains, locus YMR307W, strain GAS1, hits give low values 1.02 | S. cerevisiae deletion strains, locus YNL067W, strain RPL9B, hits give low values 1.01 | S. cerevisiae deletion strains, locus YNL071W, strain lat1, hits give low values 1 | S. cerevisiae deletion strains, locus YNL183C, strain NPR1, hits give low values 0.938 | S. cerevisiae deletion strains, locus YNL209W, strain ssb2, hits give low values 1 | S. cerevisiae deletion strains, locus YNL233W, strain BNI4, hits give low values 0.995 | S. cerevisiae deletion strains, locus YNL248C, strain rpa49, hits give low values 1.01 | S. cerevisiae deletion strains, locus YNL250W, strain rad50, hits give low values 1 | S. cerevisiae deletion strains, locus YNL271C, strain bni1, hits give low values 1.02 | S. cerevisiae deletion strains, locus YNL298W, strain CLA4, hits give low values 1.01 | S. cerevisiae deletion strains, locus YNL307C, strain MCK1, hits give low values 1.01 | S. cerevisiae deletion strains, locus YNL322C, strain KRE1 (second series), hits give low values 1 | S. cerevisiae deletion strains, locus YNR049C, strain mso1, hits give low values 1.04 | S. cerevisiae deletion strains, locus YNR052C, strain pop2, hits give low values 0.978 | S. cerevisiae deletion strains, locus YOL006C, strain TOP1, hits give low values 1.04 | S. cerevisiae deletion strains, locus YOL012C, strain htz1 1.07 | S. cerevisiae deletion strains, locus YOL147C, strain pex11, hits give low values 1.03 | S. cerevisiae deletion strains, locus YOR001W, strain rrp6, hits give low values 1.03 | S. cerevisiae deletion strains, locus YOR061W, strain CKA2, hits give low values 1.01 | S. cerevisiae deletion strains, locus YOR069W, strain VPS5, hits give low values 1.01 | S. cerevisiae deletion strains, locus YOR070C, strain gyp1, hits give low values 1.02 | S. cerevisiae deletion strains, locus YOR080W, strain dia2, hits give low values 1.01 | S. cerevisiae deletion strains, locus YOR083W, strain WHI5, hits give low values 0.985 | S. cerevisiae deletion strains, locus YOR106W, strain vam3, hits give low values 0.981 | S. cerevisiae deletion strains, locus YOR136W, strain idh2, hits give low values 1.02 | S. cerevisiae deletion strains, locus YOR144C, strain elg1, hits give low values 1.01 | S. cerevisiae deletion strains, locus YOR184W, strain ser1, hits give low values 0.993 | S. cerevisiae deletion strains, locus YOR231W, strain MKK1, hits give low values 0.983 | S. cerevisiae deletion strains, locus YOR265W, strain rbl2, hits give low values 1.01 | S. cerevisiae deletion strains, locus YOR270C, strain vph1, hits give low values 1.08 | S. cerevisiae deletion strains, locus YOR290C, strain snf2, hits give low values 0.982 | S. cerevisiae deletion strains, locus YOR316C, strain cot1, hits give low values 1.02 | S. cerevisiae deletion strains, locus YPL051W, strain arl3, hits give low values 1.02 | S. cerevisiae deletion strains, locus YPL055C, strain LGE1, hits give low values 0.999 | S. cerevisiae deletion strains, locus YPL078C, strain atp4, hits give low values 1 | S. cerevisiae deletion strains, locus YPL106C, strain sse1, hits give low values 0.983 | S. cerevisiae deletion strains, locus YPL240C, strain hsp82, hits give low values 1 | S. cerevisiae deletion strains, locus YPL256C, strain CLN2, hits give low values 0.968 | S. cerevisiae deletion strains, locus YPR119W, strain clb2, hits give low values 1.01 | S. cerevisiae deletion strains, locus YPR141C, strain kar3, hits give low values 1.01 | S. cerevisiae deletion strains, locus YPR163C, strain tif3, hits give low values 1.01 | S. cerevisiae deletion strains, locus YPR167C, strain met16, hits give low values 0.997 | S. cerevisiae deletion strains, strain wtn01, hits give low values 1.02 | S. cerevisiae strains, strain wild type, hits give low values 1
